Compound activity from PubChem BioAssay.
Shown are actives, neighbours in structure and some others; about 19% of the full set was active somewhere.
TDP1 cell noCPT: qHTS for Inhibitors of human tyrosyl-DNA phosphodiesterase 1 (TDP1): qHTS in cells in absence of CPT. actives 15% (n = 420,000). AID 686978, 2013. Potency, µM (series often up to 46.2 µM), for inactives: at the highest dose activity change, negative = growth inhibition, hits mostly inhibitors. DT40 Tdp1-/- hTDP1 cells, no CPT, ATP luminescence, 48 h; note: potency is the fitted concentration of half-maximal effect; nearly all actives have a fitted effect of over 55% in size
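Luminescent ATP content (CellTiter-Glo) served as the growth readout. Knockout chicken DT40 cells expressing human TDP1 were exposed to compounds without camptothecin for a minimum 48 hr at 37 °C.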
HT1080 IDH1KD tx: kills HT-1080 cells with IDH1 knockdown; HT-1080 IDH1 knockdown viability, ATP luminescence, 48 h; Potency, µM (highest dose often 46.1 µM), for the others: at the highest dose activity, negative = toxicity, actives largely listed as cytotoxic; actives 2% (n = 360,000);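 note: potency is the fitted concentration of half-maximal effect; 0% = DMSO wells and -100% = cell-free medium wells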
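Using the IDH1-knockdown HT-1080 line run in the same batch and compound series as the NT line, viability after 48 h at 37 °C was determined by CellTiter-Glo luminescence and expressed as % activity.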
DT40 TDP1 CPT: DT40-hTDP1 cell growth loss with CPT; chicken DT40 Tdp1-/-;hTDP1 cells + 20 nM CPT, ATP luminescence, 48 h; Potency, µM (series often up to 46.2 µM), for inactives: top-dose activity change, negative = growth inhibition, actives largely listed as inhibitors; actives 12% (n = 420,000); AID 686979; note: potency is the fitted concentration of half-maximal effect; nearly all actives have a fitted effect of over 55% in size
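Chicken DT40 Tdp1-/- cells complemented with human TDP1, 400 cells/well, exposed to compounds plus 20 nM camptothecin for at least 48 h at 37 C; viability read as ATP content by CellTiter-Glo luminescence.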
HT1080NT lethal: kills 2HG-producing HT-1080-NT fibrosarcoma cells | HT-1080-NT fibrosarcoma viability, CellTiter-Glo ATP luminescence, 48 h | Potency, µM (highest dose often 46.1 µM), without a hit: top-dose activity, negative = less viability, hits mostly cytotoxic | actives 1.6% (n = 360,000) | AID 686970;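 note: NT is the 2HG producing partner of a matched IDH1 knockdown line; potency is the fitted concentration of half-maximal effect; 0% = DMSO-treated cells and -100% = media-only wells without cells; nearly all actives have a fitted effect of over 55% in size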
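Compounds were tested in concentration-response format on HT-1080-NT cells for 48 hours at 37 degrees C. Cell viability came from CellTiter-Glo luminescence; curves were classified by r2, response magnitude and activity.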
uPA surface inh: cell surface uPA generation inhibition | Potency, µM (doses to about 38.3 µM), without a hit: at the top dose activity change, negative = inhibition, usual class: inhibitors | cell surface uPA generation assay, qHTS | actives 0.31% (n = 330,000) | AID 540303; active = well fitted inhibition curve with a large enough effect; inconclusive = small, poorly fitted or top-dose-only effect; inactive = no such curve, though single readings can be large or run the other way; tested in mouse RAW 264.7 cells; note: potency is the fitted concentration of half-maximal effect; nearly all actives have a fitted effect of over 55% in size
IL1B secr inh: inhibitors of inflammasome signaling (IL-1 beta secretion). THP-1 LPS/ATP IL-1B secretion, AlphaLISA, 16 h; stronger effect = lower value. activity change, % at 57.5 µM. AID 743279. actives 4.7% (n = 360,000); in the data active = activity change below about -50%; inconclusive = mostly about -30% to -49%
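THP-1 cells pretreated 1 hr with compounds (up to 57.5 uM final), then stimulated with LPS (250 ng/mL final) plus ATP (1.25 mM final); secreted IL-1B measured by AlphaLISA after 16 hr, decreased signal indicating inhibition.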
Starred values were filed as active, the others as inactive; [ ] = remark or other dose. Unless noted, calls come from the whole dose curve; as a rule, active = well fitted curve in the direction sought with a large enough effect; inconclusive = small, poorly fitted or top-dose-only effect, or another doubt; inactive = no such curve, though single readings can be large; an effect the other way counts as inactive or inconclusive. Unless noted, % is set by controls: 0 for no effect and ±100 for the full control effect.

How did c1cncc(CN2CCN(c3cc(-c4cnc5ccccc5c4)nc4ccnn34)CC2)c1 do in these assays?
TDP1 cell noCPT: -28.8%; HT1080 IDH1KD tx: 9.9%; DT40 TDP1 CPT: inconclusive; HT1080NT lethal: 29.0%; IL1B secr inh: -6.5

What do the screens show for `CN(C)CCCNc1nc2cc(-c3ccc4c(ccn4C)c3)sc2c(=O)n1C`?
TDP1 cell noCPT: inconclusive; HT1080 IDH1KD tx: inconclusive; DT40 TDP1 CPT: 20.6µM*; HT1080NT lethal: inconclusive; IL1B secr inh: -28.1

What do the screens show for `CC(=O)n1c(Cl)c(NC(=O)CCl)c2ccccc21`?
TDP1 cell noCPT: 11.6µM*; HT1080 IDH1KD tx: 7.08µM*; DT40 TDP1 CPT: 10.3µM*; HT1080NT lethal: 5.62µM*; uPA surface inh: -25.9%; IL1B secr inh: -100.6*

Results for CCCCC1CN2CCc3c([nH]c4ccccc34)C2(C)C1 (stereo not given) ?
TDP1 cell noCPT: 18.4µM*; HT1080 IDH1KD tx: inconclusive; DT40 TDP1 CPT: inconclusive; HT1080NT lethal: inconclusive; uPA surface inh: 1.0%; IL1B secr inh: inconclusive

What do the screens show for `COCCN1C(=O)CN(S(C)(=O)=O)CC1(C)C(=O)Nc1c(C)cccc1C` (stereo not given)?
TDP1 cell noCPT: 1.6%; HT1080 IDH1KD tx: 14.2%; DT40 TDP1 CPT: -5.3%; HT1080NT lethal: 16.2%; IL1B secr inh: 1.9

What do the screens show for `COc1cccc(Cn2c(NCc3ccco3)nc3c2c(=O)n(C)c(=O)n3C)c1`?
TDP1 cell noCPT: 1.46µM*; HT1080 IDH1KD tx: -23.6%; DT40 TDP1 CPT: 1.84µM*; HT1080NT lethal: -27.0%; uPA surface inh: -8.2%; IL1B secr inh: -22.6

What do the screens show for `CC(C)COc1ccc(/C(=N/O)c2ccccc2)cc1`?
TDP1 cell noCPT: inconclusive; HT1080 IDH1KD tx: 0.6%[9.24 µM]; DT40 TDP1 CPT: -22.3%; HT1080NT lethal: inconclusive; uPA surface inh: 10.2%; IL1B secr inh: -78.9*

Results for CCOC(=O)c1cccc(NC(=O)CSc2nnc(C)n2CC2CCCO2)c1 (stereo not given) ?
TDP1 cell noCPT: 10.3%; HT1080 IDH1KD tx: 9.8%; DT40 TDP1 CPT: 2.7%; HT1080NT lethal: -0.2%; uPA surface inh: -0.6%; IL1B secr inh: 4.2

How did CC1([N+](=O)[O-])COC(c2cccc3ccccc23)OC1 (stereo not given) do in these assays?
TDP1 cell noCPT: -3.4%; HT1080 IDH1KD tx: -8.5%; DT40 TDP1 CPT: -12.8%; HT1080NT lethal: 0.3%; uPA surface inh: 1.7%; IL1B secr inh: 4.9

How did Cc1ccc(C)c(S(=O)(=O)NCc2ccc(C(=O)N3CC(C)OC(C)C3)cc2)c1 (stereo not given) do in these assays?
TDP1 cell noCPT: -6.8%; HT1080 IDH1KD tx: -1.0%; DT40 TDP1 CPT: -11.2%; HT1080NT lethal: -1.8%; uPA surface inh: 0.6%; IL1B secr inh: 29.3

Results for COc1cccc(CNc2nc3cc(-c4ccc(OC)c(OC)c4)sc3c(=O)n2C)c1 ?
TDP1 cell noCPT: -16.4%; HT1080 IDH1KD tx: 10.2%; DT40 TDP1 CPT: -7.5%; HT1080NT lethal: -5.9%; IL1B secr inh: 14.4

How did O=C(NCC1CCCO1)c1cc2ccccc2o1 (stereo not given) do in these assays?
TDP1 cell noCPT: 13.0%; HT1080 IDH1KD tx: 15.2%; DT40 TDP1 CPT: -13.1%; HT1080NT lethal: -3.1%; uPA surface inh: -1.6%; IL1B secr inh: 17.9

What do the screens show for `Cc1ccc(NC(=S)N/N=C/c2ccc(Cl)c([N+](=O)[O-])c2)cc1`?
TDP1 cell noCPT: -5.7%; HT1080 IDH1KD tx: -4.5%; DT40 TDP1 CPT: 10.0%; HT1080NT lethal: -4.2%; uPA surface inh: -4.1%; IL1B secr inh: 19.7

Results for O=C1/C(=C/c2cccnc2)SC(=S)N1N1CCOCC1 ?
TDP1 cell noCPT: -26.8%; HT1080 IDH1KD tx: 2.0%; DT40 TDP1 CPT: inconclusive; HT1080NT lethal: 6.3%; uPA surface inh: 15.6%; IL1B secr inh: 25.6

What do the screens show for `O=C(O)C1=C(C(=O)O)C2C=CC1C2`?
TDP1 cell noCPT: -13.0%; HT1080 IDH1KD tx: 8.7%; DT40 TDP1 CPT: -3.8%; HT1080NT lethal: 4.3%; uPA surface inh: 3.9%; IL1B secr inh: 13.5

Results for Cc1c(C(=O)Nc2ccc(F)cc2F)nnn1-c1ccccc1Br ?
TDP1 cell noCPT: 13µM*; DT40 TDP1 CPT: 10.3µM*

What do the screens show for `COc1ccc(-c2cc(NCCc3ccncc3)n3ncnc3n2)cc1`?
TDP1 cell noCPT: -20.0%; HT1080 IDH1KD tx: 1.8%; DT40 TDP1 CPT: -27.0%; HT1080NT lethal: -5.2%; uPA surface inh: 1.6%; IL1B secr inh: -65.6*

How did O=C(NCCC1=CCCCC1)c1ccc2c(c1)ncn2-c1cccc(Cl)c1 do in these assays?
TDP1 cell noCPT: 14.6µM*; DT40 TDP1 CPT: 16.4µM*

Results for S=C(NCCc1ccccc1)NC1CC1 ?
TDP1 cell noCPT: -17.4%; HT1080 IDH1KD tx: 23.4%; DT40 TDP1 CPT: -8.1%; HT1080NT lethal: 11.7%; uPA surface inh: 3.3%; IL1B secr inh: 10.0

What do the screens show for `O=C(COC(=O)Cn1cnc2ccccc21)Nc1cc(S(=O)(=O)N2CCOCC2)ccc1Cl`?
TDP1 cell noCPT: -14.3%; HT1080 IDH1KD tx: 13.5%; DT40 TDP1 CPT: -5.5%; HT1080NT lethal: -0.4%; uPA surface inh: 1.1%; IL1B secr inh: 15.5

How did O=S(=O)(c1ccccc1)[C@@]1(c2ccc(Br)cc2)C[C@@H]2ON=C(c3cccc(Br)c3)[C@@H]2C1 do in these assays?
TDP1 cell noCPT: 18.4µM*; HT1080 IDH1KD tx: -5.9%; DT40 TDP1 CPT: inconclusive; HT1080NT lethal: 1.6%; uPA surface inh: 7.6%; IL1B secr inh: 39.9

What do the screens show for `CCOC(=O)c1c(C(C)(C)C)oc2ccc(O)cc12`?
TDP1 cell noCPT: 23.1µM*; HT1080 IDH1KD tx: inconclusive; DT40 TDP1 CPT: 20.6µM*; HT1080NT lethal: inconclusive; uPA surface inh: 4.8%; IL1B secr inh: 8.2

What do the screens show for `Fc1cccc(Cc2c(-c3cccc(Cl)c3)nc3c4ccccc4ccn23)c1`?
TDP1 cell noCPT: 18.4µM*; HT1080 IDH1KD tx: inconclusive; DT40 TDP1 CPT: 23.1µM*; HT1080NT lethal: inconclusive; IL1B secr inh: 16.6
